In the supplement of paper PMC6555819 one finds PBM binding z-score data, which are given here for 40 sequences.

The first assay relates to PPARg DBDmut:RXRa IVT, anti-PPARg (DBD mutation: PPARg1 K132A/R137A, NR concentration 270 nM, RXRa partner concentration 90 nM). Kind of assay: PBM binding z-score (relative to random genomic background probes); higher = stronger binding; sequences stand for … in GC…GCGATTGACAGCGTAGAATGAAGG
In short, it runs like this: (§1)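 Ligand-free nuclear receptor dimers were applied to custom Agilent 4×180K protein-binding microarrays whose double-stranded probes carried direct-repeat seeds, single-nucleotide variants, half-site ablations and random human genomic background sequences in 34-nt variable regions. Incubation lasted 1 h. Binding z-scores were computed against the random background probes from regression-normalized fluorescence.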
The sequence TCGAGTAGGTTAGGGGCATTCACAATGGCGTCGA showed a PBM binding z-score of -0.325.
The same measure, in the same setting: the value for TCAAATAGGTAAACAGGTGAAAGTCCGTAAGTTA was 0.833; that for CTACCAAGGTGAACAAGGTCGGTGATTACTATTC was 0.327.
For the sequence GCATATAGGTAATACAAGGTGAATGTCCGATTGT, the PBM binding z-score stood at 1.78.
The same measure, in the same setting: next, CATCAAAGTTCAAGGTAACGTAACAGAAAGCAGC: 1.29; ATATGTAGGTTAGCTGGGATCATTCAGACTAGGC: 1.97; ACTTACGGTTCAACGAGGTTATAGCACGCGTATA: 1.36.
The same measure, in the same setting: next, CCTACTCGGCCAAAGGTCATTGATTCCAATGCTC: 0.222.
For CCTAGTTGGTCAGGAGGTGACACACCGGATATGA, the PBM binding z-score is 0.321.
Same read-out and setting: the value for TGACCAAGGTGAAGGTCGTTGATCCCTCTGTAGA was -0.305; that for GGAACGAGGGCATACGAGTTGATAGCATGGCGAT was 0.174.
In turn, TCTATTAGTTGAAGGGCGACCGACGAGTCCGTTT displayed a PBM binding z-score of 0.865.
With TCTTGTAGATCAAGCAGGTTGAGAAAGCCTGAGT, the PBM binding z-score is -0.788.
Same read-out and setting: next, ACAGACAGGTGATGAATGTAACTCAGGCTATCAT: 0.806.
As to AGAATGAGGTTACCACAGATCAGGGAAACGCTTG, the PBM binding z-score came to 1.25.
The same measure, in the same setting: next, ACAGACAGGTGAGGAAGGTAACTCAGGCTATCAT: 0.395; GATACAGGGTCAAGCCCAGAGTACGCGTATTGAT: 0.821.
CCTTACGGGTCAAGGCTATAGCACGGGTGGTACG yielded a PBM binding z-score of -0.373.
Same read-out and setting: the value for CCTAGTTGGTCAGTAGGTCACACACCGGATATGA was 0.241; that for AATCGGAGGACAAAGGTCAGAGCTACGCCAGTGA was 0.0778.
The sequence CAAACTAGGTCAAGAGGACAAAGTCCGCTTCCCG yielded a PBM binding z-score of 2.16.
Still for that read-out and setting: the value for CCTAGCAGGCCAGGGTCATTCAAGCATTTCGCTT was -0.751.
Turning to CCTCCTGGGCCAAGGTCATTGATCAGTCAAAGCA, the PBM binding z-score is -1.33.
Still for that read-out and setting: the value for ATCTCTGGGTAAAGTTCAGTGAAAGATCGATAGA was 0.904; that for CTCGAAAGGTTGTGCTCAGGTGAGTATACCAAAC was -0.154; that for ATCGAAAGGTCGTGAGGTGAGTATTCAGAAAGGC was 0.908.
Still for that read-out and setting: the value for AGAATGAGGTTACCAACGATCAGGGAAACGCTTG was 0.997; that for TCATCTAGGTAAAAGGTGAAAGTCGGTGTGGTAA was 2.1; that for TCTAGCAGGCCAGAGGGTCTCTCAAGAGGTACGG was -1.92.
Still for that read-out and setting: next, CAAACTAGGTCACCGGAAGGTCACAGTCCGCATG: 2.66; ATCTCTAGGAAAAAGTTCAGTGAATCCCGAGGAT: 0.814.
With TCTAGTTGGTTAAAGGTCACACACTCGAAATGCG, the PBM binding z-score stood at 1.74.
For the sequence CGTCGAAGGTCAAGGTCAGTGAAAGAGACTCGAA, the PBM binding z-score is 0.183.
Sequence CCGACTGGGGCAAGGTTACCAGAACGCACAGCCA displayed a PBM binding z-score of -0.808.
On the same count and under the same terms, the value for TCTTGTAGATCAAAGGTGAAGAAAGCCGAAGCCT was -0.0532; that for ATATGTAGGTTAGCTGGGGTCATTCGGACTAGGC was 3.21; that for TCTCGGAGGACTCGAAGGTCAGAGCTTTCCAGAG was -0.446.
On the same count and under the same terms, the value for CCGAGTAGGTGATGGGGCATTCAGGCAACGGTGA was 0.0749; that for TCGAGTAGGGTAGGGGCATTCAGAATGGCGTCGA was -0.123; that for TCATATACGTAAAAGGTGAAAGTCGGTGTGGTAA was 2.06.

For another assay, the system named is PPARg DBDmut IVT, anti-PPARg (DBD mutation: PPARg1 K132A/R137A, NR concentration 270 nM). The assay is described as above. In short, it runs like this: as §1
In turn, TCGAGTAGGTTAGGGGCATTCACAATGGCGTCGA registered a PBM binding z-score of -0.622.
On the same count and under the same terms, next, TCAAATAGGTAAACAGGTGAAAGTCCGTAAGTTA: 0.995.
The same measure, in the same setting: the value for CTACCAAGGTGAACAAGGTCGGTGATTACTATTC was -0.584.
The same measure, in the same setting: next, GCATATAGGTAATACAAGGTGAATGTCCGATTGT: 0.61; CATCAAAGTTCAAGGTAACGTAACAGAAAGCAGC: 1.96.
With ATATGTAGGTTAGCTGGGATCATTCAGACTAGGC, the PBM binding z-score was found to be 2.29.
On the same count and under the same terms, the value for ACTTACGGTTCAACGAGGTTATAGCACGCGTATA was 1.61; that for CCTACTCGGCCAAAGGTCATTGATTCCAATGCTC was -0.127; that for CCTAGTTGGTCAGGAGGTGACACACCGGATATGA was -0.109.
Still for that read-out and setting: the value for TGACCAAGGTGAAGGTCGTTGATCCCTCTGTAGA was -0.387; that for GGAACGAGGGCATACGAGTTGATAGCATGGCGAT was -0.54; that for TCTATTAGTTGAAGGGCGACCGACGAGTCCGTTT was 1.2.
On the same count and under the same terms, next, TCTTGTAGATCAAGCAGGTTGAGAAAGCCTGAGT: -0.244; ACAGACAGGTGATGAATGTAACTCAGGCTATCAT: 0.471.
In turn, AGAATGAGGTTACCACAGATCAGGGAAACGCTTG displayed a PBM binding z-score of 0.385.
The same measure, in the same setting: the value for ACAGACAGGTGAGGAAGGTAACTCAGGCTATCAT was -0.587; that for GATACAGGGTCAAGCCCAGAGTACGCGTATTGAT was -0.0259; that for CCTTACGGGTCAAGGCTATAGCACGGGTGGTACG was -0.381.
CCTAGTTGGTCAGTAGGTCACACACCGGATATGA came in with a PBM binding z-score of 0.396.
Still for that read-out and setting: the value for AATCGGAGGACAAAGGTCAGAGCTACGCCAGTGA was -0.0229; that for CAAACTAGGTCAAGAGGACAAAGTCCGCTTCCCG was 2.91; that for CCTAGCAGGCCAGGGTCATTCAAGCATTTCGCTT was -1.91.
On the same count and under the same terms, the value for CCTCCTGGGCCAAGGTCATTGATCAGTCAAAGCA was -1.61; that for ATCTCTGGGTAAAGTTCAGTGAAAGATCGATAGA was 1.34.
Same read-out and setting: next, CTCGAAAGGTTGTGCTCAGGTGAGTATACCAAAC: -0.108; ATCGAAAGGTCGTGAGGTGAGTATTCAGAAAGGC: 0.365.
Take AGAATGAGGTTACCAACGATCAGGGAAACGCTTG: the PBM binding z-score stood at 1.46.
On the same count and under the same terms, the value for TCATCTAGGTAAAAGGTGAAAGTCGGTGTGGTAA was 1.06; that for TCTAGCAGGCCAGAGGGTCTCTCAAGAGGTACGG was -1.94.
Turning to CAAACTAGGTCACCGGAAGGTCACAGTCCGCATG, the PBM binding z-score came to 1.61.
On the same count and under the same terms, the value for ATCTCTAGGAAAAAGTTCAGTGAATCCCGAGGAT was 0.266; that for TCTAGTTGGTTAAAGGTCACACACTCGAAATGCG was 2.83; that for CGTCGAAGGTCAAGGTCAGTGAAAGAGACTCGAA was -0.374.
Regarding CCGACTGGGGCAAGGTTACCAGAACGCACAGCCA, the PBM binding z-score was -1.44.
With TCTTGTAGATCAAAGGTGAAGAAAGCCGAAGCCT, the PBM binding z-score was found to be 0.112.
The same measure, in the same setting: the value for ATATGTAGGTTAGCTGGGGTCATTCGGACTAGGC was 1.98; that for TCTCGGAGGACTCGAAGGTCAGAGCTTTCCAGAG was -1.86.
Consider CCGAGTAGGTGATGGGGCATTCAGGCAACGGTGA, for which the PBM binding z-score was -1.06.
Still for that read-out and setting: next, TCGAGTAGGGTAGGGGCATTCAGAATGGCGTCGA: 1.32; TCATATACGTAAAAGGTGAAAGTCGGTGTGGTAA: 2.25.
